From PubChem BioAssay (NCI) come the findings set out here.

The structures appear in SMILES notation. Compounds without any hit were thinned out: in the full panel of roughly 83,000, 20% have a hit.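 Plates (96-well) were seeded with cells, treated with compound at one concentration, and incubated for 48 hours before percent growth was determined.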 A number with no mark means an inactive call. Active and inactive are the calls of the source. Rule for the calls: active = growth percent below 10; inactive = the rest.

Among the test systems are NCI-H23 lung; NCI-H226 lung; NCI-H322M lung; HOP-62 NSCLC; NCI-H460 lung; NCI-H522 lung; A549/ATCC NSCLC; 786-0 renal; COLO 205 colon; DU-145 prostate; K-562 leukemia; MALME-3M melanoma; MDA-MB-231 breast; RXF 393 renal; SF-268 CNS; SF-295 CNS; SF-539 CNS; UACC-257 melanoma; M14 melanoma; HCT-15 colon.
What all share (test): NCI-60 one-dose screen, 48 h (100 = growth as untreated, 0 = no growth, -100 = all killed)
Holding throughout (details): 10 µM

With `CCN1CCCC1CNC(=O)c1ncc(-c2ccc(C(F)(F)F)cc2)c(NC2CCCCCC2)n1` (stereo not given), the growth in the assay on NCI-H23 lung was 92.5%; with NCI-H226 lung, 86%; in the assay with NCI-H322M lung, 84.7%; in the assay on HOP-62 NSCLC, 97%; in the assay on NCI-H460 lung, 80.4%; with NCI-H522 lung, 69.1%. The growth with A549/ATCC NSCLC is 77.2%; in the assay with 786-0 renal, 84.5%; in the assay on COLO 205 colon, 42.7%; with DU-145 prostate, 83.2%; in the assay on K-562 leukemia, 8.32% (active); in the assay with MALME-3M melanoma it was 54%. Further, the growth is 67.3% in the assay on MDA-MB-231 breast; 74.1% in the assay with RXF 393 renal; 86.8% in the assay on SF-268 CNS; 69.3% with SF-295 CNS; 94.7% in the assay with SF-539 CNS; -46.2% (active) with UACC-257 melanoma. The growth is 26.1% in the assay on M14 melanoma and 90.8% in the assay with HCT-15 colon.
Take `O=C(/C=C/c1cc2ccccc2[nH]c1=O)c1ccc2c(c1)OCO2`: the growth in the assay on NCI-H23 lung is 98.5%; in the assay on NCI-H226 lung it was 114%; in the assay on NCI-H322M lung it was 92%; with HOP-62 NSCLC it was 98%; in the assay with NCI-H460 lung it was 94.4%; in the assay on NCI-H522 lung, 3.16% (active). Further, the growth in the assay with A549/ATCC NSCLC is 93.4%; in the assay on 786-0 renal, 102%; in the assay on COLO 205 colon it was 95.7%; in the assay with DU-145 prostate, 102%; with K-562 leukemia it was 87.4%; with MALME-3M melanoma it was 78%. The growth in the assay with MDA-MB-231 breast is 94%; in the assay on RXF 393 renal it was 112%; in the assay with SF-268 CNS it was 93.6%; with SF-295 CNS it was 100%; in the assay on SF-539 CNS it was 88.2%; with UACC-257 melanoma, 94.2%. Besides, the results for the growth in the assay on M14 melanoma and in the assay on HCT-15 colon were 87.3% and 97.6%, respectively.
Regarding `CC(=O)C1CCC2C3CC(F)C4=CC(=O)CCC4(C)C3C(O)CC12C` (stereo not given), the growth is 104% in the assay on NCI-H23 lung; 85.9% in the assay with NCI-H226 lung; 90.9% in the assay on NCI-H322M lung; 93% in the assay on HOP-62 NSCLC; 103% in the assay on NCI-H460 lung; 85.8% in the assay on NCI-H522 lung. Also, the growth with A549/ATCC NSCLC was 82.3%; with 786-0 renal, 96.3%; in the assay on COLO 205 colon, 104%; with DU-145 prostate, 110%; in the assay with K-562 leukemia, 86.1%; with MALME-3M melanoma it was 86.6%. The growth in the assay on MDA-MB-231 breast was 98.8%; with RXF 393 renal, 118%; in the assay with SF-268 CNS, 106%; in the assay on SF-295 CNS it was 97.8%; in the assay with SF-539 CNS it was 101%; in the assay on UACC-257 melanoma it was 98.6%. Besides, the growth was 93.6% in the assay with M14 melanoma and 108% in the assay with HCT-15 colon.
`Cc1cc(=O)[nH]c(N/N=C/c2ccccc2O)n1`: the growth with NCI-H23 lung was 78.6%; with NCI-H226 lung, 91%; in the assay with NCI-H322M lung it was -5.84% (active); in the assay with HOP-62 NSCLC, 61.3%; with NCI-H460 lung it was 23.3%; with NCI-H522 lung, 77.3%. For the same compound, the growth with A549/ATCC NSCLC is 33.1%; in the assay on 786-0 renal, 93.4%; with COLO 205 colon, 49.2%; with DU-145 prostate, 78.8%; in the assay with K-562 leukemia it was 59.9%; in the assay with MALME-3M melanoma, 35.1%. Moreover, the growth was 76.6% in the assay with MDA-MB-231 breast; 90% in the assay on RXF 393 renal; 39.1% in the assay with SF-268 CNS; 43.2% in the assay on SF-295 CNS; 96.8% in the assay on SF-539 CNS; 88% with UACC-257 melanoma. In addition, the results for the growth in the assay on M14 melanoma and in the assay on HCT-15 colon were 29.9% and 40.7%, respectively.
On to `N=C(N)c1ccc(-c2ccc(-c3cccs3)o2)cc1`, for which the growth in the assay on NCI-H23 lung is 85.1%; in the assay with NCI-H226 lung, 67.5%; in the assay with NCI-H322M lung, 12.8%; in the assay with HOP-62 NSCLC, 64.7%; in the assay with NCI-H460 lung, 0.151% (active); with NCI-H522 lung it was 61.9%. Also, the growth was 45.4% in the assay with A549/ATCC NSCLC; 62.3% with 786-0 renal; -97.4% (active) with COLO 205 colon; 57.9% in the assay on DU-145 prostate; -13.1% (active) in the assay with K-562 leukemia; -72.4% (active) in the assay on MALME-3M melanoma. The growth with MDA-MB-231 breast is 0.444% (active); in the assay on RXF 393 renal, 39%; in the assay with SF-268 CNS, 61.6%; in the assay with SF-295 CNS, -52.3% (active); in the assay with SF-539 CNS, 77.9%; in the assay with UACC-257 melanoma it was -47.3% (active). Moreover, the growth in the assay with M14 melanoma was -27.4% (active); in the assay with HCT-15 colon it was -10.2% (active).
In the case of `CSc1nn(-c2ccccc2)c2ncnc(Oc3ccc(C)cc3)c12`, the growth in the assay with NCI-H23 lung is 91.8%; in the assay with NCI-H226 lung, 81.4%; in the assay with NCI-H322M lung, 82%; in the assay on HOP-62 NSCLC, 67.5%; with NCI-H460 lung, 91%; with NCI-H522 lung it was 75.5%. Moreover, the growth with A549/ATCC NSCLC is 80%; with 786-0 renal, 65.4%; with COLO 205 colon, 113%; in the assay with DU-145 prostate, 105%; in the assay with K-562 leukemia, 88.9%; in the assay with MALME-3M melanoma, 91.6%. The growth was 66.9% with MDA-MB-231 breast; 68.9% in the assay with RXF 393 renal; 90.7% in the assay with SF-268 CNS; 93.1% in the assay with SF-295 CNS; 94.5% with SF-539 CNS; 93% in the assay with UACC-257 melanoma. Also, the growth was 90.5% in the assay on M14 melanoma and 93.5% in the assay with HCT-15 colon.
In the case of `Cc1[nH]nc2c1C(c1cnn(C)c1)C(C#N)=C(N)O2` (stereo not given), the growth with NCI-H23 lung is 101%; in the assay with NCI-H226 lung, 105%; with NCI-H322M lung, 96.9%; with HOP-62 NSCLC, 97.9%; in the assay on NCI-H460 lung, 104%; in the assay with NCI-H522 lung it was 80.4%. Moreover, the growth in the assay on A549/ATCC NSCLC is 96.1%; with 786-0 renal it was 102%; with COLO 205 colon, 114%; with DU-145 prostate, 110%; in the assay on K-562 leukemia, 93.6%; with MALME-3M melanoma, 95.8%. Besides, the growth in the assay on MDA-MB-231 breast was 117%; in the assay on RXF 393 renal, 106%; in the assay on SF-268 CNS it was 105%; in the assay with SF-295 CNS it was 105%; with SF-539 CNS, 99.3%; with UACC-257 melanoma it was 98.3%. Also, the growth with M14 melanoma is 100%; with HCT-15 colon, 99.6%.
For `O=C1/C(=C/c2ccc([N+](=O)[O-])o2)Oc2ccccc21`, the growth is -8.25% (active) in the assay with NCI-H23 lung; 23.9% with NCI-H226 lung; 91.6% in the assay with NCI-H322M lung; 62.2% with HOP-62 NSCLC; 31.8% in the assay with NCI-H460 lung; -79.6% (active) in the assay on NCI-H522 lung. The growth was 62.5% in the assay on A549/ATCC NSCLC; -38.5% (active) in the assay with 786-0 renal; -66% (active) in the assay on COLO 205 colon; -8.6% (active) with DU-145 prostate; 1.24% (active) in the assay on K-562 leukemia; -40.6% (active) in the assay on MALME-3M melanoma. For the same compound, the growth was -17.3% (active) in the assay with MDA-MB-231 breast; -74.9% (active) in the assay with RXF 393 renal; -10.8% (active) in the assay on SF-268 CNS; 79.2% with SF-295 CNS; -40.7% (active) in the assay on SF-539 CNS; -8.85% (active) in the assay on UACC-257 melanoma. Further, the growth is 13.8% in the assay with M14 melanoma and 1.63% (active) in the assay on HCT-15 colon.
